Assay: EMT-state selective cytotoxicity in co-culture – imaging, PC-3E GFP, TEM4-18 mCherry, primary screen (AID 1345086);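 also: cells exposed to compound for 72 h before imaging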
Conditions: PC-3E GFP / TEM4-18 mCherry co-culture, imaging cell counts; measured here: mesenchymal TEM4-18 mCherry cell survival; at 1 µM

Row | Structure (SMILES) | normalised cell number
1 | C[C@]12CCC3c4ccc(OC(=O)c5ccccc5)cc4CCC3C1CC[C@@H]2O (stereo not given in full) | 1.1
2 | NCC1O[C@@H](OC2C(N)C[C@@H](N)C(OC3OC(CO)[C@@H](O)C(N)[C@H]3O)[C@H]2O)C(O)[C@@H](O)C1O (stereo not given in full) | 1.13
3 | CC(=O)O[C@H]1CC[C@@]2(C)C(CC[C@]3(C)C2CC=C2C4CC(C)(C)CC[C@]4(C)CC[C@]23C)C1(C)C (stereo not given in full) | 1.15
4 | COc1cccc(Oc2c(O)cc(C)cc2CC(=O)c2cc(C)cc(O)c2C(=O)c2c(O)cccc2O)c1C(=O)O | 1.21
5 | CC(C)C1=CC2=CCC3[C@](C)(CCC[C@]3(C)C(=O)O)C2CC1 (stereo not given in full) | 1.03
6 | CC(=O)OC[C@@]1(O)C[C@@]23CCC4c5ccoc5CC[C@]4(C)C2CC[C@@H]1C3 (stereo not given in full) | 0.88
7 | O=C(NCC[C@H](O)C(=O)O)OCc1ccccc1 | 1.14
8 | CC(=O)OCC1O[C@H]2OC(=O)NC2[C@@H](OC(C)=O)C1OC(C)=O (stereo not given in full) | 1.08
9 | O=C(O)C(O)C(O)C(O)C(O)C(=O)O (stereo not given) | 1.05
10 | CC(C)(C)Oc1c(F)c(F)nc(F)c1Cl | 0.76

— PubChem BioAssay
